# According to PubChem BioAssay (EPA / NIEHS):
# Values joined by “and” are separate entries in the source; they are usually repeats but may differ in a detail not shown here. Equal entries are not always repeated. Records with an inconclusive call do not appear. Where a structure was tested more than once in an assay, its records may differ in their call. Active and inactive are the calls of the source. The calls were made as follows: active = hit-call score of the fitted dose curve at least 0.9, where 1 is the maximum; inconclusive = response in the unintended direction; inactive = score below 0.9.
# Assays:
# [1] = biological target: human Dopamine Receptor D4.4 (DRD4.4), DRD4 (gene 1815) (UniProt P21917); assay: NVS_GPCR_hDRD4.4: NovaScreen (NVS) G Protein-Coupled Receptor Assay for human Dopamine Receptor D4.4 (DRD4.4) (AID 2283264)
# How it was run: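 Filter-binding assay with a tritiated or iodinated ligand, cell-free receptor prepared from CHO, 1 hour. Loss of bound radioactivity versus DMSO; single 25 uM duplicate screen, then concentration-response for actives.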
# [2] = biological target: human Dopamine Receptor D2 (DRD2), DRD2 (gene 1813) (UniProt P14416); assay: NVS_GPCR_hDRD2s: NovaScreen (NVS) G Protein-Coupled Receptor Assay for human Dopamine Receptor D2 (DRD2) (AID 2283266)
# How it was run: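 Test compound (25 uM, duplicate in the primary screen; concentration series at follow-up) competed with radioligand for human DRD2 in CHO-derived membrane protein. Filter-based scintillation counting was done 1.5 hours after dosing, with loss of signal analysed against DMSO.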
# [3] = biological target: human Neurokinin, NK2 Receptor, TACR2 (gene 6865) (UniProt P21452); assay: NVS_GPCR_hNK2: NovaScreen (NVS) G Protein-Coupled Receptor Assay for human Neurokinin, NK2 Receptor (AID 2283278);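 also: actives reduce bound radioligand signal relative to DMSO baseline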
# human Neurokinin, NK2 Receptor, TACR2 (gene 6865), sequence (P21452 whole entry, looked up): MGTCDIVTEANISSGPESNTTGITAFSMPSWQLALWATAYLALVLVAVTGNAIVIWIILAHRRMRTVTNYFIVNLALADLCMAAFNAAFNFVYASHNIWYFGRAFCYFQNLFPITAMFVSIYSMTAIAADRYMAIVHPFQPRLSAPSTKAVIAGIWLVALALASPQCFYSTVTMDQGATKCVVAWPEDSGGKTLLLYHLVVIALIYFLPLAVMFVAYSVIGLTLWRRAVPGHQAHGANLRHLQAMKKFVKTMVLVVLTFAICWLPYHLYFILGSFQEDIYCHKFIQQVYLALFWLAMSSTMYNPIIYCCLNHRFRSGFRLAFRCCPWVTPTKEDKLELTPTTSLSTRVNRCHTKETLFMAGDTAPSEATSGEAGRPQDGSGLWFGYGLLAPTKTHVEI
# How it was run: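 Filter-based scintillation counting measured radioligand bound to receptor extracted from CHO cells, 4 hours after compound addition. Chemicals screened first at 25 uM in duplicate, with actives retested in concentration series relative to DMSO.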
# [4] = biological target: human Endothelin Receptor Type B (ETB), EDNRB (gene 1910) (UniProt P24530); assay: NVS_GPCR_hETB: NovaScreen (NVS) G Protein-Coupled Receptor Assay for human Endothelin Receptor Type B (ETB) (AID 2283267)
# How it was run: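 Filter-based scintillation readout of radioligand displacement, 4 h, using membranes from human astrocytoma cells. Actives from a 25 uM duplicate screen were retested in concentration-response (top 50 uM) relative to DMSO baseline.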
# [5] = biological target: D(1A) dopamine receptor (Homo sapiens) (UniProt P21728); assay: NVS_GPCR_hDRD1: NovaScreen (NVS) G Protein-Coupled Receptor Assay for human Dopamine Receptor D1 (DRD1) (AID 2283269)
# D(1A) dopamine receptor (Homo sapiens), sequence (P21728 whole entry, looked up): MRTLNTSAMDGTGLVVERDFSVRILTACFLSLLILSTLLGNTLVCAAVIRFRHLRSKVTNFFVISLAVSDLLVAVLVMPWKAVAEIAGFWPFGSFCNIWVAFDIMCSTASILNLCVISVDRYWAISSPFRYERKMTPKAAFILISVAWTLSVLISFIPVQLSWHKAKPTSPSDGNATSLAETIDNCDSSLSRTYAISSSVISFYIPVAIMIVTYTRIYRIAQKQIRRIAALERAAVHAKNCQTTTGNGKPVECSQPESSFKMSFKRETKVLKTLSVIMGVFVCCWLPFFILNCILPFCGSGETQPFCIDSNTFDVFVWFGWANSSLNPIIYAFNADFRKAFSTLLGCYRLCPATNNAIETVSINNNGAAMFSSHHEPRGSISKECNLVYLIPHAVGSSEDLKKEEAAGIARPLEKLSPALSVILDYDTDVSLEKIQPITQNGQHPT
# How it was run: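 HEK293-derived receptor preparation; radioligand competitive displacement; 1 h; filtration + scintillation counting. DMSO = negative control/baseline. Primary: 25 uM, duplicate; secondary: concentration–response for actives.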
# [6] = biological target: human Leukotriene B4 Receptor 1 (LTB4-BLT1), LTB4R (gene 1241) (UniProt Q15722); assay: NVS_GPCR_hLTB4_BLT1: NovaScreen (NVS) G Protein-Coupled Receptor Assay for human Leukotriene B4 Receptor 1 (LTB4-BLT1) (AID 2283271)
# human Leukotriene B4 Receptor 1 (LTB4-BLT1), LTB4R (gene 1241), sequence (Q15722 whole entry, looked up): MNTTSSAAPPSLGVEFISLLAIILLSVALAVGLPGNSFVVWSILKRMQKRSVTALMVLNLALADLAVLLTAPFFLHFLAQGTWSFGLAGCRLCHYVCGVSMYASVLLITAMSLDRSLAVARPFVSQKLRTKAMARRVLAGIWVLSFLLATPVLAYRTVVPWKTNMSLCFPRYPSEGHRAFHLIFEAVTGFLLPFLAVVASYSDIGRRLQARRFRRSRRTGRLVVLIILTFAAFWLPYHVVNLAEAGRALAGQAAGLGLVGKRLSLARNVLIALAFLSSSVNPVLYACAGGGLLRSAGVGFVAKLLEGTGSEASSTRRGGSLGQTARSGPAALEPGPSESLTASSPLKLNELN
# How it was run: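 Cell-free human neutrophil receptor preparation, 1 h exposure, radioligand binding read by filter scintillation counting. Single 25 uM duplicate screen, then concentration series topping at 50 uM; binding loss scored against DMSO baseline.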
# [7] = biological target: human Histamine 1 Receptor (H1), HRH1 (gene 3269) (UniProt P35367); assay: NVS_GPCR_hH1: NovaScreen (NVS) G Protein-Coupled Receptor Assay for human Histamine 1 Receptor (H1) (AID 2283268)
# human Histamine 1 Receptor (H1), HRH1 (gene 3269), sequence (P35367 whole entry, looked up): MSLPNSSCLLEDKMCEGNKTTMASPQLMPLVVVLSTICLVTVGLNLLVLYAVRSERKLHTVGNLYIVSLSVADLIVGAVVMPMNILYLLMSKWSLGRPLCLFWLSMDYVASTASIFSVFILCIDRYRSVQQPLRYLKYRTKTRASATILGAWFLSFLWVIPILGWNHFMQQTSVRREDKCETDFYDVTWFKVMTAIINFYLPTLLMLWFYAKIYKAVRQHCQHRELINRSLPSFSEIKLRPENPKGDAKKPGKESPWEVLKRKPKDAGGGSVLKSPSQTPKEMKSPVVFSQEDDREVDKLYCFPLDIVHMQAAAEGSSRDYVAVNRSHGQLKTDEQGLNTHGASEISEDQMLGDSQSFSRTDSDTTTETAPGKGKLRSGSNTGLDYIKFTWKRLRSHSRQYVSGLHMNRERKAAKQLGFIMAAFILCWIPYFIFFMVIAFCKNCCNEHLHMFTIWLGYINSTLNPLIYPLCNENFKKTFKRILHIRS
# How it was run: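 Filter-based scintillation detection of radioligand binding to human H1, 1 h incubation; chemicals screened in duplicate at 25 uM, then concentration-response; signal loss relative to DMSO taken as activity.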
# [8] = biological target: Muscarinic acetylcholine receptor M2 (Homo sapiens) (UniProt P08172); assay: NVS_GPCR_hM2: NovaScreen (NVS) G Protein-Coupled Receptor Assay for human Muscarinic, M2 Receptor (AID 2283273)
# Muscarinic acetylcholine receptor M2 (Homo sapiens), sequence (P08172 whole entry, looked up): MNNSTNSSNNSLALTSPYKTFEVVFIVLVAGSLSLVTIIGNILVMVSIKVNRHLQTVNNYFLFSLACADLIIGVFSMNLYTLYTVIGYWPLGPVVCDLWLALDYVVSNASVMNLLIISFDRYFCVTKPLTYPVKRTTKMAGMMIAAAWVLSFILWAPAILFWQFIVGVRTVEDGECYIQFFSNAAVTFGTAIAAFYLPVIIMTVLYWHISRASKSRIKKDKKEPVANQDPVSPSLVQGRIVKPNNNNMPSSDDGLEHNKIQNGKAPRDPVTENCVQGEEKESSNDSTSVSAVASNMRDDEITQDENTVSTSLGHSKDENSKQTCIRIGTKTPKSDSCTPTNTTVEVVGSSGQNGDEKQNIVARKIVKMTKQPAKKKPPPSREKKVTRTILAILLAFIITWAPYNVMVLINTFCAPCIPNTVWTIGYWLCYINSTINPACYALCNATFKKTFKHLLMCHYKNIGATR
# How it was run: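 Radioligand competition binding, cell-free, receptor from CHO; 1 h incubation; scintillation detection. Primary testing at 25 uM in duplicate.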
# [9] = biological target: human Neurotensin Receptor (NTS), NTSR1 (gene 4923) (UniProt P30989); assay: NVS_GPCR_hNTS: NovaScreen (NVS) G Protein-Coupled Receptor Assay for human Neurotensin Receptor (NTS) (AID 2283279)
# human Neurotensin Receptor (NTS), NTSR1 (gene 4923), sequence (P30989 whole entry, looked up): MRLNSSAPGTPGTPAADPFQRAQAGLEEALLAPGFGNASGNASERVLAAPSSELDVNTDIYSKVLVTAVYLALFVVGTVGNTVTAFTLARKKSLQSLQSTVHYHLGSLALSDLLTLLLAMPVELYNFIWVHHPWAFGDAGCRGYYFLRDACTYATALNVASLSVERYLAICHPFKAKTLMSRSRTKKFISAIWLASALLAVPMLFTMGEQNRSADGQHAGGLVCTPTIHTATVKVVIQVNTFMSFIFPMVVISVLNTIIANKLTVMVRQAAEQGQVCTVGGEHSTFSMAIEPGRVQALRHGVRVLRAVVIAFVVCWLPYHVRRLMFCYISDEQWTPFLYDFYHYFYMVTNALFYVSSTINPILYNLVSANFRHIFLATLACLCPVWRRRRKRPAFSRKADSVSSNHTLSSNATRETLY
# How it was run: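 Compounds competed with a radiolabelled ligand for binding to CHO-derived human neurotensin receptor; bound signal counted after filtration, 1 h. Screened first at a single concentration of 25 uM in duplicate, then concentration series to 50 uM maximum for actives.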
# [10] = biological target: human Neuropeptide Receptor Y1 (NPY1), NPY1R (gene 4886) (UniProt P25929); assay: NVS_GPCR_hNPY1: NovaScreen (NVS) G Protein-Coupled Receptor Assay for human Neuropeptide Receptor Y1 (NPY1) (AID 2283276)
# human Neuropeptide Receptor Y1 (NPY1), NPY1R (gene 4886), sequence (P25929 whole entry, looked up): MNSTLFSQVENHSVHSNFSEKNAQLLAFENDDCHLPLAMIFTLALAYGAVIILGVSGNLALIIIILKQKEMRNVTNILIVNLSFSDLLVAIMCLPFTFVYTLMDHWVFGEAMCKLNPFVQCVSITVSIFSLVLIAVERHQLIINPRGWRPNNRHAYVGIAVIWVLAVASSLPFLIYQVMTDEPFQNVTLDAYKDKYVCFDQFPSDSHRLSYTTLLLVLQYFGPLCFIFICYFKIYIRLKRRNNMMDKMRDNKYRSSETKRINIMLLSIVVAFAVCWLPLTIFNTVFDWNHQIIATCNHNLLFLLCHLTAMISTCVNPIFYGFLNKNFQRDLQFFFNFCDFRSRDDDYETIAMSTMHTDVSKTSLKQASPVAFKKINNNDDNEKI
# How it was run: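 Displacement of specific radioligand from NPY1 receptor of SK-N-MC origin, read by filtration and scintillation after 1 h. Compounds first tested at 25 uM in duplicate, then actives in concentration series; signal loss relative to DMSO.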
# [11] = biological target: human Purinergic Receptor P2Y, P2RY1 (gene 5028) (UniProt P47900); assay: NVS_GPCR_hPY2: NovaScreen (NVS) G Protein-Coupled Receptor Assay for human Purinergic Receptor P2Y (AID 2283281)
# How it was run: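 Filtration scintillation readout of radioligand displacement on U937 extract, measured 1 h post-dosing. Single 25 uM duplicate screen, then singleton concentration series to 50 uM for chemicals passing threshold; DMSO as baseline.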
# [12] = biological target: human Orphanin, Opioid Related Nociceptin Receptor 1 (ORL1), OPRL1 (gene 4987) (UniProt P41146); assay: NVS_GPCR_hORL1: NovaScreen (NVS) G Protein-Coupled Receptor Assay for human Orphanin, Opioid Related Nociceptin Receptor 1 (ORL1) (AID 2283283)
# human Orphanin, Opioid Related Nociceptin Receptor 1 (ORL1), OPRL1 (gene 4987), sequence (P41146 whole entry, looked up): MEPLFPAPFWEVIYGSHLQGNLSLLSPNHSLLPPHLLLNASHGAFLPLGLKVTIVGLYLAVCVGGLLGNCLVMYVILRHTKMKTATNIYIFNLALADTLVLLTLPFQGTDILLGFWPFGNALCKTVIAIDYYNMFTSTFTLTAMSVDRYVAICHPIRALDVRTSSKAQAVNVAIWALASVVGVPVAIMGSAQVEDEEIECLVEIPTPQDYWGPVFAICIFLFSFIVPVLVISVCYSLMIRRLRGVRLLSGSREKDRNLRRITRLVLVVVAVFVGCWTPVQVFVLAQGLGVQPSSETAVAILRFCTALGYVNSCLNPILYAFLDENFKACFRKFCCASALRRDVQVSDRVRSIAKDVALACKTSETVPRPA
# How it was run: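 Cell-free binding using HEK293-derived receptor protein: radioligand displacement measured by filter scintillation 1 hour after dosing. Primary testing at 25 uM in duplicate, followed by singleton concentration series up to 50 uM; DMSO served as negative control.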
# [13] = biological target: Muscarinic acetylcholine receptor M3 (Homo sapiens) (UniProt P20309); assay: NVS_GPCR_hM3: NovaScreen (NVS) G Protein-Coupled Receptor Assay for human Muscarinic, M3 Receptor (AID 2283272)
# How it was run: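 Radioligand displacement binding on human M3 receptor in CHO-derived membranes, 1 h incubation, filter-based scintillation counting. Primary screen in duplicate at 25 uM; actives followed up in concentration series; loss of signal versus DMSO.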
# [14] = biological target: human Muscarinic, M4 Receptor, CHRM4 (gene 1132) (UniProt P08173); assay: NVS_GPCR_hM4: NovaScreen (NVS) G Protein-Coupled Receptor Assay for human Muscarinic, M4 Receptor (AID 2283274)
# human Muscarinic, M4 Receptor, CHRM4 (gene 1132), sequence (P08173 whole entry, looked up): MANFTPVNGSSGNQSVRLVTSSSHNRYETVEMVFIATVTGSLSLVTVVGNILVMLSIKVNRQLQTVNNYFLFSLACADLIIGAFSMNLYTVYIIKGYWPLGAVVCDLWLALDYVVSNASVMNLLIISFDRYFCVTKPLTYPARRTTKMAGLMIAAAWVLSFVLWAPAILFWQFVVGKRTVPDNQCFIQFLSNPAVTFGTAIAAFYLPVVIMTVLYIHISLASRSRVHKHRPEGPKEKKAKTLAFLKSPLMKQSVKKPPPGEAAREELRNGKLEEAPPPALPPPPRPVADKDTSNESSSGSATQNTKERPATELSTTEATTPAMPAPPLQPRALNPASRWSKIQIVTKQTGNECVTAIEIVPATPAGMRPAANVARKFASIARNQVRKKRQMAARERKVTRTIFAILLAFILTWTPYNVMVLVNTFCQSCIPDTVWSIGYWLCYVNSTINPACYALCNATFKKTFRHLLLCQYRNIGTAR
# How it was run: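 Filter-based scintillation counting of radioligand bound to CHO-expressed human M4 preparations after 1 h; loss of signal fitted versus DMSO. Initial duplicate testing at 25 uM, concentration-response follow-up for actives.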
# [15] = biological target: human Opioid Receptor Delta 1 (Opiate D1), OPRD1 (gene 4985) (UniProt P41143); assay: NVS_GPCR_hOpiate_D1: NovaScreen (NVS) G Protein-Coupled Receptor Assay for human Opioid Receptor Delta 1 (Opiate D1) (AID 2283280)
# human Opioid Receptor Delta 1 (Opiate D1), OPRD1 (gene 4985), sequence (P41143 whole entry, looked up): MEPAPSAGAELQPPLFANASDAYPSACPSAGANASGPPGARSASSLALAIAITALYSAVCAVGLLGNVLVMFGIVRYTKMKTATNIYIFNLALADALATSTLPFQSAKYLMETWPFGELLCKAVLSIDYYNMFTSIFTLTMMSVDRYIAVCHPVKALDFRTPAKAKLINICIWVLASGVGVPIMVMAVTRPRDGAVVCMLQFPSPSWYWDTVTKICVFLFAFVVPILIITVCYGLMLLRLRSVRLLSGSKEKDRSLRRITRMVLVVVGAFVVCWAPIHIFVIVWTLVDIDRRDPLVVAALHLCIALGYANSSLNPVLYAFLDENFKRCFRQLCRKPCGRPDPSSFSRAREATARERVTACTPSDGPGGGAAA
# How it was run: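 Membrane preparations from CHO cells bearing the human receptor were incubated 1 h with test chemical, and bound radioligand was counted after filtration. Actives from 25 uM duplicate screening were retested in concentration-response.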
# [16] = biological target: Muscarinic acetylcholine receptor M1 (Homo sapiens) (UniProt P11229); assay: NVS_GPCR_hM1: NovaScreen (NVS) G Protein-Coupled Receptor Assay for human Muscarinic, M1 Receptor (AID 2283270)
# How it was run: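 Actives from a duplicate 25 uM single-point screen were retested in concentration series. Binding measured as displacement of a radioligand from CHO-derived receptor preparation, 1 h incubation, filtration and scintillation counting, analysed as signal loss against DMSO.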
# [17] = biological target: Type-1 angiotensin II receptor (Homo sapiens) (UniProt P30556); assay: NVS_GPCR_hAT1: NovaScreen (NVS) G Protein-Coupled Receptor Assay for human Angiotensin II receptor type 1 (AT1) (AID 2283263)
# Type-1 angiotensin II receptor (Homo sapiens), sequence (P30556 whole entry, looked up): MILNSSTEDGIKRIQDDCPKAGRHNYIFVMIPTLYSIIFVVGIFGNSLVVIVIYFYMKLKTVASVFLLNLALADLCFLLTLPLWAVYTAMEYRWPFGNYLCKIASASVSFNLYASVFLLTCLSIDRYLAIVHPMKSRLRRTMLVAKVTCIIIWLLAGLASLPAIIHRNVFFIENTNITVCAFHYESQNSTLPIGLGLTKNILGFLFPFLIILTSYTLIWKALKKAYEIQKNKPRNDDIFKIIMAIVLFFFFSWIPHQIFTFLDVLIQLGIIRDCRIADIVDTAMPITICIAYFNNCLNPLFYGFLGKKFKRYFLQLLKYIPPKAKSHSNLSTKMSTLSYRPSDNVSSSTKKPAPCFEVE
# How it was run: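 Hits from a 25 uM duplicate screen (threshold e.g. 30% inhibition) were run in concentration-response with 50 uM top concentration. Displacement of specific radioligand from KAN-TS membrane preparations measured after 3 h by filter scintillation, DMSO as baseline.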
# [18] = biological target: Neuropeptide Y receptor type 2 (Homo sapiens) (UniProt P49146); assay: NVS_GPCR_hNPY2: NovaScreen (NVS) G Protein-Coupled Receptor Assay for human Neuropeptide Receptor Y2 (NPY2) (AID 2283277)
# Neuropeptide Y receptor type 2 (Homo sapiens), sequence (P49146 whole entry, looked up): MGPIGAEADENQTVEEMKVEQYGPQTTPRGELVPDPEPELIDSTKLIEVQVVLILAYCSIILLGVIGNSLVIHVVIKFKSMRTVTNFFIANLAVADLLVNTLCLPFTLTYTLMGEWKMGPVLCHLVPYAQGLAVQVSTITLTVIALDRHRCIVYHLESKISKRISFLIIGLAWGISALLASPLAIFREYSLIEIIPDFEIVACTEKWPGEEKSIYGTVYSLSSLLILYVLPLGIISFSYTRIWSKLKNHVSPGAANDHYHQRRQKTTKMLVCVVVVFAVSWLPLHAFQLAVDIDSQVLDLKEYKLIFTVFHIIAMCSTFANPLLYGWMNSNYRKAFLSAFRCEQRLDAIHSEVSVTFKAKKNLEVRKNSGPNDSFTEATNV
# How it was run: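 Chemicals were first tested in duplicate at 25 uM, then actives in singleton concentration series to 50 uM. Tracer binding to SK-N-MC-derived protein measured cell-free after 1 h via filter scintillation; signal loss relative to DMSO.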
# [19] = biological target: human Vasopressin 1A Receptor (V1A), AVPR1A (gene 552) (UniProt P37288); assay: NVS_GPCR_hV1A: NovaScreen (NVS) G Protein-Coupled Receptor Assay for human Vasopressin 1A Receptor (V1A) (AID 2283284)
# How it was run: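 Single-concentration duplicate screen at 25 uM, with concentration-response follow-up (top 50 uM) for actives. The assay measured displacement of a radioligand from human platelet-derived receptor after 1.5 h, detected by filtration and scintillation counting.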
# [20] = biological target: human Endothelin Receptor Type A (ETA), EDNRA (gene 1909) (UniProt P25101); assay: NVS_GPCR_hETA: NovaScreen (NVS) G Protein-Coupled Receptor Assay for human Endothelin Receptor Type A (ETA) (AID 2283265)
# How it was run: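 Binding of radioligand to membrane protein extracted from SH-SY5Y cells was read by filtration and scintillation after 3 h. Compounds were screened at 25 uM in duplicate, with hits followed up in singleton concentration series to 50 uM.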
structure (smiles),measurement,setting,value
Cc1ccc(-c2c(Cl)nc(C#N)n2S(=O)(=O)N(C)C)cc1,outcome,[1],inactive
same,outcome,[2],inactive
same,outcome,[3],inactive
CC1COC(Cn2cncn2)(c2ccc(Oc3ccc(Cl)cc3)cc2Cl)O1 (centres undefined),outcome,[4],inactive
same,AC50,[5],6.97 µM (active)
same,outcome,[6],inactive
CCOC(=O)C(Cl)Cc1cc(-n2nc(C)n(C(F)F)c2=O)c(F)cc1Cl (centres undefined),outcome,[3],inactive
O=C(Nc1ccccc1)Nc1ccnc(Cl)c1,AC50,[5],14.5 µM (active)
COP(=S)(OC)Oc1nc(Cl)c(Cl)cc1Cl,outcome,[7],inactive
same,AC50,[5],12.6 µM (active)
same,outcome,[8],inactive
COC(=O)C(C)Oc1ccc(Oc2ccc(Cl)cc2Cl)cc1 (centres undefined),outcome,[9],inactive
CNC(=S)S,outcome,[7],inactive
same,outcome,[8],inactive
same,outcome,[10],inactive
same,outcome,[9],inactive
same,outcome,[11],inactive
same,AC50,[12],40.3 µM (active)
CCCC1COC(Cn2cncn2)(c2ccc(Cl)cc2Cl)O1 (centres undefined),AC50,[13],4.96 µM (active)
same,outcome,[14],inactive
same,AC50,[15],2.09 µM (active)
OC(c1ccc(Cl)cc1)(c1cncnc1)c1ccccc1Cl (centres undefined),outcome,[6],inactive
same,AC50,[15],12.5 µM (active)
COc1ccc(C(c2ccc(OC)cc2)C(Cl)(Cl)Cl)cc1,outcome,[2],inactive
same,outcome,[5],inactive
same,outcome,[16],inactive
same,outcome,[6],inactive
same,outcome,[13],inactive
same,outcome,[8],inactive
same,outcome,[14],inactive
same,outcome,[3],inactive
same,outcome,[15],inactive
CCOP(=S)(OCC)SCn1c(=O)oc2cc(Cl)ccc21,outcome,[15],inactive
CCCCNC(=O)OCC#CI,AC50,[5],15.3 µM (active) and 9.21 µM (active)
same,AC50,[10],15.9 µM (active) and 14.4 µM (active)
same,AC50,[15],13.3 µM (active)
same,outcome,[15],inactive
CCNc1nc(Cl)nc(NC(C)C)n1,outcome,[17],inactive
same,outcome,[7],inactive
COC(=O)C=C(C)OP(=O)(OC)OC,outcome,[14],inactive
C=CCC1=C(C)[C@@H](OC(=O)[C@@H]2[C@@H](C=C(C)C)C2(C)C)CC1=O,AC50,[5],25 µM (active)
CO/C=C(/C(=O)OC)c1ccccc1Oc1cc(Oc2ccccc2C#N)ncn1,outcome,[5],inactive
same,AC50,[6],14.6 µM (active)
same,AC50,[15],7.95 µM (active)
same,outcome,[15],inactive
COc1nc(C)nc(NC(=O)NS(=O)(=O)c2ccccc2Cl)n1,outcome,[9],inactive
COc1nc(C)nc(NC(=O)NS(=O)(=O)c2ccccc2CCC(F)(F)F)n1,outcome,[18],inactive
CN(C)C(=S)SSC(=S)N(C)C,AC50,[5],4.51 µM (active)
same,outcome,[14],inactive
same,AC50,[10],14.7 µM (active)
CCOc1cc(Oc2ccc(C(F)(F)F)cc2Cl)ccc1[N+](=O)[O-],outcome,[19],inactive
CS/C(C)=N/OC(=O)N(C)SN(C)C(=O)O/N=C(\C)SC,AC50,[10],25 µM (active)
C=CCC1=C(C)C(OC(=O)C2C(C=C(C)C)C2(C)C)CC1=O (centres undefined),outcome,[17],inactive
same,outcome,[20],inactive
same,AC50,[5],41.6 µM (active) and 29.3 µM (active)
C#CCOS(=O)OC1CCCCC1Oc1ccc(C(C)(C)C)cc1 (centres undefined),outcome,[17],inactive
same,AC50,[5],25 µM (active)
same,outcome,[9],inactive
CC(C)Oc1cc(-n2nc(C(C)(C)C)oc2=O)c(Cl)cc1Cl,outcome,[7],inactive
